# Measurements reported in PubChem BioAssay (Tox21).
# Where “and” joins values, the source holds several entries; their conditions need not be identical. Equal values may be shown once. Inconclusive results are not listed. Unmarked numbers belong to inactive results. Calls of active or inactive are those of the source. Calls follow the shape of the full dose curve.
# Assay: p53 small molecule agonists, cell-based qHTS assay with human liver microsomes: qHTS cell viability counter screen (AID 1963579); also: nearly all actives have a fitted effect of over 45% in size
# Conditions: p53RE-bla HCT-116 viability, ATP luminescence, 16 h, HLM; series mostly up to 66 µM; activity change, negative = cytotoxicity: at the top concentration
# Description: National Center for Advancing Translational Sciences [NCATS]
# Division of Preclinical Innovation [DPI]
# U.S. Environmental Protection Agency [EPA]
# National Institutes of Environmental Health Sciences [NIEHS]
# National Toxicology Program [NTP]
# U.S. Food and Drug Administration [FDA]
# p53, a tumor suppressor protein, is activated following cellular insult, including DNA damage and other cellular stresses. The activation of p53 regulates cell fate by inducing DNA repair, cell cycle arrest, apoptosis, or cellular senescence. The activation of p53, therefore, is a good indicator of DNA damage and other cellular stresses. […] The activation of the reporter gene under culture conditions can be detected by fluorescence intensity. This cell line was used to screen the Tox21 10K compound library in the condition of presence of human liver microsomes and to identify agonists that activate the p53 signaling pathway after in vitro metabolic activation (Ooka et al., Archive of Toxicology 96:1975-1987, 2022).
# Tox21 Assay Protocol Summary:
# The p53RE-bla cells were dispensed at 4,000cells/3ul/well in 1536-well black-clear bottom plates. After the assay plates were incubated at 37 C, 5% CO2 incubator for 5 hours, 23 nL of compounds dissolved in DMSO, positive controls or DMSO only was transferred to the assay plate. Following compound addition, 3 uL of human liver microsomes (XenoTech, Kansas City, KS) at final concentration of 0.5 mg/mL and 1uL of B-Nicotinamide adenine dinucleotide 2'-phosphate (NADPH) at final concentration of 0.5 mg/mL were transferred to the assay plate. The plates were incubated at 37 C for 16 hours. 1 uL of LiveBLAzer detection mixture was added to each well and the plates were incubated at room temperature in the dark for 2 h. Fluorescence intensity at 460 and 530 nm emission and 405 nm excitation were measured by an Envision plate reader. For cell viability readout that measures cytotoxicity, 4 ul/well of CellTiter-Glo reagent was added into the assay plates using a Flying Reagent Dispenser. After 30 min incubation at room temperature, the luminescence intensity in the plates was measured using a ViewLux plate reader.
# % is scaled to controls: 0 for no effect and ±100 for the full control effect; potency is read from the fitted curve at half-maximal effect.
Compound,"activity change, negative = cytotoxicity",Potency
CC(C)CCOCCC(C)C,1.76%,
O=C(O)CONC(=O)c1ccccc1,-0.612%,
CCCCCCCCCOCC1CO1 (stereo not given),2.87%,
C=COCCCC,1.39%,
NC(=O)c1ccc([N+](=O)[O-])cc1,0.291%,
CCCC/C=C\CCCCCCCCCC=O,0.0031%,
O=C1OC(=O)c2ccccc21,-0.407%,
C[C@H]1C[C@@H](O)CC(C)(C)C1,-0.908%,
NCCNCCNCCN,,inactive
CC(=O)NCCO,1.3%,
CC1CCc2nccnc21 (stereo not given),0.209%,
NCCCN1CCN(CCCN)CC1,4%,
CO[C@@]1(NC(=O)C(C(=O)O)c2ccc(O)cc2)C(=O)N2C(C(=O)O)=C(CSc3nnnn3C)CO[C@@H]21 (stereo not given in full),-6.16% [at 30.3 µM],
O=C1c2ccccc2C(=O)C1c1ccc2cc(S(=O)(=O)O)cc(S(=O)(=O)O)c2n1,-7.3%,
CC1=CC(=O)[C@H]2C[C@@H]1C2(C)C,-8.43%,
C=C(C)C(=O)OCCC[Si](Cl)(Cl)Cl,1.63%,
COc1cc(C(=S)N2CCOCC2)ccc1O,-0.569% [at 30.3 µM],
CCO/C([O-])=N/c1c[n+](N2CCOCC2)no1,-0.866% [at 30.3 µM],
CC(=O)N(O)CCCCCNC(=O)CCC(=O)N(O)CCCCCNC(=O)CCC(=O)N(O)CCCCCN,-11.8% [at 30.3 µM],
CCCCCCCCCCCCC(=O)O,-0.772%,

Compound,"activity change, negative = cytotoxicity",Potency
O=C(O)c1cc(O)c(O)c(O)c1,,inactive
OC[C@H]1O[C@@H]2O[C@H]3[C@H](O)[C@@H](O)[C@@H](O[C@H]4[C@H](O)[C@@H](O)[C@@H](O[C@H]5[C@H](O)[C@@H](O)[C@@H](O[C@H]6[C@H](O)[C@@H](O)[C@@H](O[C@H]7[C@H](O)[C@@H](O)[C@@H](O[C@H]8[C@H](O)[C@@H](O)[C@@H](O[C@H]1[C@H](O)[C@H]2O)O[C@@H]8CO)O[C@@H]7CO)O[C@@H]6CO)O[C@@H]5CO)O[C@@H]4CO)O[C@@H]3CO,,inactive
CCCCCCCCOC(=O)CCCCCCCCC(=O)OCCCCCCCC,4.9%,
C[Si](C)O[Si](C)(C)O[Si](C)(C)O[Si](C)C,2.29%,
CN(Cc1cnc2nc(N)nc(N)c2n1)c1ccc(C(=O)N[C@@H](CCC(=O)O)C(=O)O)cc1,,inactive
C=CCc1cc(OC)c(O)c(C(=O)NCCO)c1,-1.7% [at 30.3 µM],
COC(=O)/C=C/c1ccccc1,,inactive
O=C1Nc2ccccc2C1(c1ccc(O)cc1)c1ccc(O)cc1,,inactive
CC(C)(C)OC(=O)c1cccc(N)c1,1.81%,
CC(C=O)Cc1ccc(C(C)(C)C)cc1 (stereo not given),,inactive
C/C=C/C(=O)O,,inactive
CC(C)CC(O)Cc1ccccc1 (stereo not given),11.6%,
Oc1ccc(O)c2c(O)cccc12,7.32%,
CC(C)OC=O,,inactive
Cc1occc1S,2.03%,
CCCCC(CC)COP(=O)(O)OCC(CC)CCCC (stereo not given),,36.4 µM (active) and 20.4 µM (active)
CCCCCCS,0.0684%,
Cc1c(N)cccc1C(F)(F)F,-12.3% [at 30.3 µM],
C=CCCC=C,-26.1%,
CC(=O)OC/C=C(\C)CC/C=C(\C)CCC=C(C)C,,inactive
